Among the data in PubChem BioAssay are composite z-score, z-score and composite Z-score values, retold here.

Where “and” joins values, the source holds several entries; their conditions need not be identical. Identical values can stand only once. Calls of active or inactive are those of the source.

Experiment [1] concerns Human papillomavirus type 1a protein E7 (residues 44-93). Put plainly: small molecules binding HPV E7 44-93 – biochemical, small-molecule microarray, residues 44-93, 635 nm fluorescence, primary screen (AID 1108).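 Note: E7 fragment applied at 1 µg/mL in TBST for 1 h at 4 C; score combines spot fluorescence with its signal to noise ratio.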 The settings on record: fluorescence 635 nm, higher = more signal.
Experiment [2] is described as follows: hepatitis C replication reporter changes, two-sided – Huh7 cells, luciferase reporter, HCV replication inhibitor project, primary screen (AID 1109).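 Note: huh7 hepatoma cells harbouring a luciferase neomycin HCV replicon reporter; luciferase luminescence as measure of HCV replicon replication; test concentration not given here.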 To be noted: Huh7 HCV replicon luciferase reporter, 48 h; higher = more signal.
Experiment [3] concerns the target Left-right determination factor 2 (Homo sapiens) (UniProt O00292). As to the kind of experiment: small molecules binding LEFTY2 protein – biochemical, small-molecule microarray, 635 nm fluorescence scan, primary screen (AID 1110). To be noted: higher = more signal.
Experiment [4] deals with Calmodulin-1 (Homo sapiens) (UniProt P0DP23). As to the kind of experiment: small molecules binding calmodulin-1 with EGTA – biochemical, small-molecule microarray, Cy5-labelled CALM1, profiling panel (AID 1111).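 Note: labelled calmodulin applied in Tris saline Tween buffer holding calcium plus EGTA and DTT.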 To be noted: Cy5-CALM1 binding fluorescence, higher = more signal.
Experiment [5] has the same target. As to the kind of experiment: small molecules binding Ca-loaded calmodulin-1 – biochemical, small-molecule microarray, Cy5-labelled CALM1, plus calcium, artefact control for SMM control-protein annotation, profiling panel (AID 1112).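 Note: score merges spot fluorescence with signal to noise from triplicate slides.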 To be noted: Cy5-CALM1 binding fluorescence, higher = more signal.
A short description of experiment [6]: probe aWnt5a binding to arrayed compounds – biochemical, biotinylated probe, 635/667 nm fluorescence, primary screen (AID 1113).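 Note: score merges 667 nm fluorescence intensity with signal-to-noise per printed feature.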 To be noted: small-molecule microarray, higher = more signal.
Experiment [7] in a line: probe aShh binding to arrayed compounds – biochemical, biotinylated probe, 635/667 nm fluorescence, primary screen (AID 1114).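 Note: probe is biotin-labelled aShh protein from a stem cell growth factor screen; measures binding of labelled protein to compounds printed on the slide; score merges feature fluorescence at 667 nm with signal-to-noise.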 To be noted: small-molecule microarray, higher = more signal.
Experiment [8] is described as follows: probe aNog binding to arrayed compounds – biochemical, biotinylated probe, 635/667 nm fluorescence, primary screen (AID 1115).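 Note: probe is biotinylated aNog protein used at 0.15 µg/mL for 1 h at 4 C; z-score combines 667 nm fluorescence of each spot with its signal to noise.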 The settings on record: small-molecule microarray, higher = more signal.
In experiment [9] the target is Torsin-1A-interacting protein 1 (Homo sapiens) (UniProt Q5JTV8). As to the kind of experiment: compound microarray binding of lysate hLAP1 – cell lysate, small-molecule microarray, COS7 lysate, 635/667 nm fluorescence, primary screen (AID 1116). The settings on record: 635 nm fluorescence, higher = more signal.
The target in experiment [10] is Alpha-bungarotoxin (Bungarus multicinctus) (UniProt P60615). Put plainly: compounds binding labelled alpha-BTX control protein – biochemical, small-molecule microarray, Alexa647 label, 635/667 nm fluorescence, artefact control for SMM control protein annotation, profiling panel (AID 1117). The settings on record: alpha-BTX-A647 binding fluorescence, higher = more signal.

The target of a further experiment is Albumin (Bos taurus) (UniProt P02769). As to the kind of experiment: compounds binding labelled BSA control protein – biochemical, small-molecule microarray, Alexa647 label, 635/667 nm fluorescence, artefact control for SMM control protein annotation, profiling panel (AID 1118).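 Note: score merges 667 nm emission intensity and signal-to-noise per printed compound spot.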 The settings on record: BSA-A647 binding, fluorescence 635 nm, higher = more signal.

The nature of experiment [11]: probe aXIP binding to arrayed compounds – biochemical, NeuroSMM set, 635/667 nm fluorescence, primary screen (AID 1119).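 Note: probe is the protein aXip251-270 applied at 1 µg/mL to compound-printed slides; binding of probe to printed compounds measured as 667 nm fluorescence plus signal to noise.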 To be noted: small-molecule microarray, higher = more signal, called active from +8 up or from −8 down.
Experiment [12] in a line: probe aNOTCH3 binding on compound microarray – biochemical, small-molecule microarray, 635/667 nm fluorescence, primary screen (AID 1120).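 Note: probe is a biotin-tagged antibody raised against NOTCH3 rather than NOTCH3 protein; score merges spot fluorescence near 667 nm with spot signal to noise.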 The settings on record: higher = more signal.
A short description of experiment [13]: probe aNOTCH2 binding on compound microarray – biochemical, small-molecule microarray, 635/667 nm fluorescence, primary screen (AID 1121).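 Note: score merges feature fluorescence read at 667 nm with its signal to noise.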 The settings on record: higher = more signal.
Experiment [14] deals with Carbonic anhydrase 2 (Homo sapiens) (UniProt P00918). As to the kind of experiment: compounds binding carbonic anhydrase 2 – biochemical, small-molecule microarray, Alexa647-labelled CAII, profiling panel (AID 1122). To be noted: CAII-A647 binding fluorescence, higher = more signal.
Experiment [15] is described as follows: COS7 lysate on small-molecule microarray, probe aHis, 635 nm (AID 1123).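 Note: z-score combines 667nm fluorescence intensity with signal-to-noise per printed compound spot.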 The settings on record: COS7 cell lysate, fluorescence, higher = more signal.
Experiment [16] can be described thus: probe aLAP1 signal on lysate-treated microarray – cell lysate, small-molecule microarray, COS7 lysate, primary screen (AID 1124).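 Note: lysate comes from COS7 cells expressing LAP1 and is applied at 0.3 µg/mL; score merges spot fluorescence near 667 nm with signal-to-noise over triplicate slides.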 The settings on record: probe aLAP1, fluorescence, higher = more signal.
A further experiment relates to Sam68 (KHDRBS1). Put plainly: compounds binding KHDRBS1 protein – biochemical, small-molecule microarray, 635 nm fluorescence, primary screen (AID 1125).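 Note: score merges 667 nm channel intensity with signal to noise over triplicate slides.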 To be noted: higher = more signal.
Experiment [17] has as its system Chordin-like protein 2 (CHRDL2). Put plainly: compounds binding chordin-like 2 – biochemical, small-molecule microarray, 635 nm fluorescence, primary screen (AID 1126).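 Note: printed compound slides probed with Chrdl2 protein at 4 µg/mL for 1 h at 4 C; score merges 667 nm emission intensity with signal to noise over three replicate slides.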 To be noted: fluorescence 635 nm, higher = more signal.
Experiment [18] has as its target Concanavalin-A (Canavalia ensiformis) (UniProt P02866). As to the kind of experiment: compounds binding concanavalin A lectin – biochemical, small-molecule microarray, Alexa647 label, 635 nm, artefact control for SMM control protein annotation, primary screen (AID 1127).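 Note: z combines 667 nm emission intensity with signal-to-noise across three replicate slides.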 The settings on record: ConA-A647 binding fluorescence, higher = more signal.

Sequence of Torsin-1A-interacting protein 1 (Homo sapiens) (Q5JTV8 whole entry, looked up): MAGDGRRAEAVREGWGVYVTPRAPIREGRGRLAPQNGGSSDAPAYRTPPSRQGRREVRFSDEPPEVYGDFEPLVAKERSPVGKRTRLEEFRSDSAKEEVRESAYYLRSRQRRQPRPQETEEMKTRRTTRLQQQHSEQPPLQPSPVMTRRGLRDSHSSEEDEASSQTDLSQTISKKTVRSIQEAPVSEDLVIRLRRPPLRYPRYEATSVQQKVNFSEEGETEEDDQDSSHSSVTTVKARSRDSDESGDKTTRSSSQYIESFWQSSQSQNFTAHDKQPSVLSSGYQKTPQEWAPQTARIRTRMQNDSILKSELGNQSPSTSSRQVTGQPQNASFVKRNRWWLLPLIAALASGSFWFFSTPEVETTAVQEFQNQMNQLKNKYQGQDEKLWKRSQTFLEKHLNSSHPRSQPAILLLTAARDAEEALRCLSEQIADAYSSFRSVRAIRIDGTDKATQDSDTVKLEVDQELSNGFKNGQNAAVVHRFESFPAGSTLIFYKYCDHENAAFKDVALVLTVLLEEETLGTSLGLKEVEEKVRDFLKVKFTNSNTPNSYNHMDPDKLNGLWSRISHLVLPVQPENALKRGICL
Sequence of Concanavalin-A (Canavalia ensiformis) (P02866 whole entry, looked up): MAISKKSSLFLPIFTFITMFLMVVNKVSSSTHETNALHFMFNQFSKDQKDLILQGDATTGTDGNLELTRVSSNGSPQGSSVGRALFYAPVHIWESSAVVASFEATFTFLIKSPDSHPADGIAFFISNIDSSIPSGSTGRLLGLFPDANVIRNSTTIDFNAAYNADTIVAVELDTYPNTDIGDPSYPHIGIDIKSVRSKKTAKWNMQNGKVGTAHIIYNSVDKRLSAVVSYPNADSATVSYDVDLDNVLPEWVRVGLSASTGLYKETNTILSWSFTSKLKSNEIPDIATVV
Sequence of Left-right determination factor 2 (Homo sapiens) (O00292 whole entry, looked up): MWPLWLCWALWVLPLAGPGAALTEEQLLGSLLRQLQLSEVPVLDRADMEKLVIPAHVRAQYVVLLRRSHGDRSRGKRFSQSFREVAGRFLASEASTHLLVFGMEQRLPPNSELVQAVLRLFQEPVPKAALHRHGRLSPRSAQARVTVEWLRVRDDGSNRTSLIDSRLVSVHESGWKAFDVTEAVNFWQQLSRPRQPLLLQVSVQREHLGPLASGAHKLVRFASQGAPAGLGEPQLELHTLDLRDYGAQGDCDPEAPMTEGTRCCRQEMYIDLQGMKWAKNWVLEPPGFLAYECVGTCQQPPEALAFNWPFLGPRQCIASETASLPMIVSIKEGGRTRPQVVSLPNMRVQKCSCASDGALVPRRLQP
Sequence of Alpha-bungarotoxin (Bungarus multicinctus) (P60615 whole entry, looked up): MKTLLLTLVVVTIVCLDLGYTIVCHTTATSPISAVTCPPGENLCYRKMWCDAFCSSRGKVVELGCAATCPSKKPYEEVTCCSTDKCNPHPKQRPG
Sequence of Albumin (Bos taurus) (P02769 whole entry, looked up): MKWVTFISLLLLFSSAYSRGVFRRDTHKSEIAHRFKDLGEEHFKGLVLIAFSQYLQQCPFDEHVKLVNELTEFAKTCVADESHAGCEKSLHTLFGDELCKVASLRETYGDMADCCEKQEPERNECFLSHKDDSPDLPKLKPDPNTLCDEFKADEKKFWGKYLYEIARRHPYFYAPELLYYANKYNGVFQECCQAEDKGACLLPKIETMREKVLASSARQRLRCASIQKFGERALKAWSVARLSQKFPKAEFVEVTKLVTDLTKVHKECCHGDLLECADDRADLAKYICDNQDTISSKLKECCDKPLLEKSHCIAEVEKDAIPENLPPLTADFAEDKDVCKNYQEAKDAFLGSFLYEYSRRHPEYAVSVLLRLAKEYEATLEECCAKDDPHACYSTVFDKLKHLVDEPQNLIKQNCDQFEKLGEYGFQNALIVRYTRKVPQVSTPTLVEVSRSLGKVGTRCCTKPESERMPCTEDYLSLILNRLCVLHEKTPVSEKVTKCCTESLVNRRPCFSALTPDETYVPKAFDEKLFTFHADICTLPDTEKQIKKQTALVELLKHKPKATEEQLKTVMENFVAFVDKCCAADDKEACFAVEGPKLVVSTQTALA

In the case of `C=C[C@@H](OC)[C@H](O)c1ccc(OC)c(O)c1`, the composite z-score in experiment [1] is -0.306 and -0.0635; in experiment [3], 0.861 and -0.46; in experiment [4] it was -1.19 and -1.42; in experiment [5] it was -0.799 and -0.187; in experiment [6], -0.293 and -0.208; in experiment [7], -0.289 and -0.138. Besides, the composite z-score is -0.321 and -0.347 in experiment [8]; 0.0742 and 0.111 in experiment [9]; -0.397 and 0.989 in [10]; 0.346 and 0.226 with Albumin (Bos taurus); -0.0044 and -0.521 in experiment [12]; -0.0212 and -0.163 in experiment [13]. Moreover, the composite z-score in experiment [14] was -0.189 and 0.232; in [15], -0.0302 and 0.043; in experiment [16], -0.37 and -0.649; in the experiment on Sam68 (KHDRBS1), 0.043 and -0.955; in experiment [17], 1.11 and -0.52; in experiment [18], -0.847 and -1.4. In experiment [2], the z-score was 0.552 and -0.127. Further, in experiment [11], the composite Z-score was 0.767 (inactive) and -1.19 (inactive).

Turning to `CO[C@@H]1COC(=O)CC=C[C@H](C)[C@@H](NS(=O)(=O)c2ccc(C)cc2)COC(=O)CC=C[C@@H]1C`, the composite z-score is 0.494 and -1.3 in experiment [1]; 0.687 and 0.845 in [3]; -0.653 and -0.748 in experiment [4]; -1.02 and -1.12 in experiment [5]; -0.101 and -0.126 in [6]; 0.0121 and -0.156 in experiment [7]. Further, the composite z-score in experiment [8] is -0.23 and -0.289; in experiment [9] it was 0.149 and 0.483; in [10], 1.15 and -0.0808; with Albumin (Bos taurus) it was 0.451 and -0.303; in experiment [12], 0.127 and 0.0876; in [13], -0.0995 and -0.175. In addition, the composite z-score in experiment [14] was 0.0088 and -0.407; in [15] it was 0.199 and -1.12; in [16], 0.0136 and -0.0513; in the experiment on Sam68 (KHDRBS1) it was 0.762 and 0.68; in [17], 0.685 and 1.25; in experiment [18], -0.0145 and -0.207. The z-score in experiment [2] is -1.06 and -1.76. In addition, in experiment [11], the composite Z-score was -0.288 (inactive) and 0.209 (inactive).

Regarding `CCN1C(=O)[C@H]2[C@H]3[C@H](O)[C@H](O)CC(=NOC)[C@@H]3CC[C@H]2C1=O`, the composite z-score in experiment [1] was -0.524; in experiment [3], 0.256; in [4], -0.472; in [5] it was -0.266; in [6], -0.147; in [7], 0.13. Further, the composite z-score in experiment [8] is -0.122; in experiment [9] it was 0.262; in experiment [10], 0.178; with Albumin (Bos taurus), -0.311; in experiment [12], 0.0297; in [13], -0.0681. Besides, the composite z-score in experiment [14] is -0.317; in [15], -0.417; in [16] it was -0.375; in the experiment on Sam68 (KHDRBS1), -0.478; in experiment [17], 0.508; in experiment [18], -0.0569. The z-score in experiment [2] amounted to 0.964. In [11], the composite Z-score is -0.791 (inactive).

With `CCOC(=O)C[C@H]1[C@H](OC(=O)c2ccccc2-c2ccccc2)[C@@H](NC(=O)c2ccccc2)c2cc(OCCCO)ccc2N1C(=O)c1ccc2ccccc2n1`, the composite z-score in [1] is 0.288 and 1.08; in experiment [3], 0.668 and 0.619; in [4] it was -0.118 and 1.47; in experiment [5], -0.148 and 0.227; in [6] it was 0.0324 and -0.108; in experiment [7], -0.2 and 0.0078. In addition, the composite z-score in experiment [8] was -0.122 and 0.386; in experiment [9], 0.491 and 0.364; in [10], 0.328 and 0.833; with Albumin (Bos taurus), 0.369 and 0.645; in experiment [12], 0.0223 and 0.228; in experiment [13] it was -0.0073 and -0.0357. Also, the composite z-score in experiment [14] is 0.348 and 0.0749; in experiment [15] it was 0.25 and 0.958; in experiment [16] it was 0.0741 and 0.356; with Sam68 (KHDRBS1), 0.443 and 1.2; in experiment [17] it was 0.243 and 0.175; in experiment [18] it was 0.436 and 1.04. The z-score in experiment [2] is -1.19 and -0.583. For the same compound, in experiment [11], the composite Z-score was 0.095 (inactive) and 0.291 (inactive).

With `COC(=O)CC=C[C@@H](C)[C@@H](CO)NS(=O)(=O)c1ccc(C)cc1`, the composite z-score in [1] was -0.314 and 0.755; in [3] it was 0.632 and 0.966; in experiment [4] it was -0.442 and -0.343; in experiment [5], -1.01 and -0.837; in experiment [6], -0.0405 and -0.0994; in experiment [7], -0.522 and 0.111. In addition, the composite z-score in experiment [8] is -0.0503 and 0.0287; in experiment [9] it was -0.145 and 0.808; in experiment [10], -0.309 and 0.0211; with Albumin (Bos taurus), 0.0833 and -0.252; in experiment [12] it was -0.0391 and 0.111; in experiment [13], -0.0703 and -0.14. Besides, the composite z-score is -0.121 and 0.0581 in [14]; -0.114 and 0.0271 in [15]; -0.144 and -0.481 in experiment [16]; -0.182 and 0.567 in the experiment with Sam68 (KHDRBS1); 0.696 and 1.03 in [17]; -0.213 and -0.52 in experiment [18]. Besides, the z-score in experiment [2] is -0.465 and -0.0825. Also, in [11], the composite Z-score was 0.105 (inactive) and 0.309 (inactive).
